Laboratory results taken from PubChem BioAssay AID1159580 (chemical genetic matrix, 2015).
“And” between values parts separate entries of the source, which are not always exact repeats. Equal entries are not always repeated. In all, about 5,500 compounds went through this assay and about 2,000 (36%) were called active. Inconclusive results (about 18%) are left out. Rule as the data show it: active = normalized growth mostly below about 0.91 (no sharp cut-off); inconclusive = no clear call, values can overlap the other calls; inactive = mostly above about 0.92. The list shows a part of the results.

Assay: chemical genetic growth profiling, strain panel (AID 1159580);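 also: tested at 20 µM; growth read once vehicle control cultures reached saturation at 30 °C; 1 = growth at the plate median or of vehicle wells; lower values mean less growth of the strain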
Conditions: S. cerevisiae deletion strains, growth OD

Measured: normalized growth

CC1(C)CC2C1CCC1(C)OC2(C)CCC1O (stereo not given)
inactive: locus YAL021C, strain ccr4, stronger effect = lower value 1.02 | locus YAL026C, strain drs2, stronger effect = lower value 1.05 | locus YAL030W, strain snc1, stronger effect = lower value 1.03 | locus YBL061C, strain skt5, stronger effect = lower value 1.03 | locus YBR009C, strain hhf1, stronger effect = lower value 1.03 | locus YBR021W, strain FUR4, stronger effect = lower value 1.03 | locus YBR023C, strain chs3, stronger effect = lower value 1.03 | locus YBR171W, strain sec66, stronger effect = lower value 1.03 | locus YBR229C, strain ROT2, stronger effect = lower value 1.02 | locus YBR231C, strain swc5, stronger effect = lower value 1.02 | locus YBR279W, strain paf1, stronger effect = lower value 1.02 | locus YCL011C, strain gbp2, stronger effect = lower value 1.02 | locus YCL016C, strain dcc1, stronger effect = lower value 1.01 | locus YCL029C, strain bik1, stronger effect = lower value 1.01 | locus YCL061C, strain MRC1, stronger effect = lower value 1.03 | locus YCL069W, strain vba3, stronger effect = lower value 1.03 | locus YCR088W, strain abp1, stronger effect = lower value 1.02 | locus YDL005C, strain med2, stronger effect = lower value 1.03 | locus YDL035C, strain GPR1, stronger effect = lower value 0.989 | locus YDL040C, strain nat1, stronger effect = lower value 1.01 | locus YDL074C, strain BRE1, stronger effect = lower value 1.02 | locus YDL101C, strain DUN1, stronger effect = lower value 1.03 | locus YDL185W, strain tfp1, stronger effect = lower value 1.01 | locus YDL192W, strain arf1, stronger effect = lower value 1 | locus YDR001C, strain nth1, stronger effect = lower value 1.02 | locus YDR069C, strain doa4, stronger effect = lower value 1.02 | locus YDR101C, strain arx1, stronger effect = lower value 0.993 | locus YDR137W, strain rgp1, stronger effect = lower value 1.03 | locus YDR159W, strain sac3, stronger effect = lower value 1.03 | locus YDR162C, strain NBP2, stronger effect = lower value 1.02 | locus YDR195W, strain ref2 1.02 | locus YDR297W, strain sur2, stronger effect = lower value 1.04 | locus YDR318W, strain mcm21, stronger effect = lower value 0.994 | locus YDR334W, strain swr1, stronger effect = lower value 1.03 | locus YDR335W, strain msn5, stronger effect = lower value 1.02 | locus YDR388W, stronger effect = lower value 1.01 | locus YDR392W, strain spt3, stronger effect = lower value 0.958 | locus YDR502C, strain sam2, stronger effect = lower value 1.03 | locus YEL003W, strain gim4, stronger effect = lower value 1.02 | locus YEL037C, strain rad23, stronger effect = lower value 1.02 | locus YEL061C, strain CIN8 (second series), stronger effect = lower value 1.02 | locus YER015W, strain faa2, stronger effect = lower value 1.04 | locus YER016W, strain bim1, stronger effect = lower value 1.02 | locus YER110C, stronger effect = lower value 1.01 | locus YER111C, strain swi4, stronger effect = lower value 1.02 | locus YER155C, strain BEM2 (second series), stronger effect = lower value 1.04 | locus YER155C, strain BEM2, stronger effect = lower value 0.996 | locus YER167W, strain BCK2, stronger effect = lower value 1 | locus YFR010W, strain ubp6, stronger effect = lower value 1.04 | locus YGL078C, strain dbp3, stronger effect = lower value 1.03 | locus YGL086W, strain mad1, stronger effect = lower value 1.02 | locus YGL167C, strain pmr1, stronger effect = lower value 1.03 | locus YGL173C, strain kem1, stronger effect = lower value 1.04 | locus YGL227W, strain vid30, stronger effect = lower value 1.01 | locus YGL240W, strain doc1, stronger effect = lower value 1.03 | locus YGL248W, strain PDE1, stronger effect = lower value 1.07 | locus YGL253W, strain hxk2, stronger effect = lower value 1.04 | locus YGR135W, strain pre9, stronger effect = lower value 1.08 | locus YGR229C, strain SMI1, stronger effect = lower value 0.978 | locus YGR252W, strain gcn5, stronger effect = lower value 1.11 | locus YHR013C, strain ard1, stronger effect = lower value 1.06 | locus YHR027C, strain rpn1, stronger effect = lower value 1.05 | locus YHR030C, strain SLT2, stronger effect = lower value 0.992 and 1.02 | locus YHR079C, strain IRE1 (second series), stronger effect = lower value 1.01 | locus YHR079C, strain IRE1, stronger effect = lower value 1.02 | locus YHR094C, strain hxt1, stronger effect = lower value 1.02 | locus YHR129C, strain ARP1, stronger effect = lower value 1.01 | locus YHR142W, strain chs7, stronger effect = lower value 1.02 | locus YHR200W, strain rpn10, stronger effect = lower value 1.03 | locus YIL066C, strain RNR3, stronger effect = lower value 1.01 | locus YIL073C, strain SPO22, stronger effect = lower value 1.02 | locus YIL125W, strain kgd1, stronger effect = lower value 0.999 | locus YIR030C, strain dcg1, stronger effect = lower value 1 | locus YJL092W, strain hpr5, stronger effect = lower value 1.03 | locus YJL095W, strain BCK1 (second series), stronger effect = lower value 1.03 | locus YJL095W, strain BCK1, stronger effect = lower value 1.09 and 1.03 | locus YJL115W, strain asf1, stronger effect = lower value 1.03 | locus YJL129C, strain trk1, stronger effect = lower value 1.05 | locus YJL134W, strain LCB3, stronger effect = lower value 1 | locus YJL154C, strain vps35, stronger effect = lower value 1.03 | locus YJL164C, strain tpk1, stronger effect = lower value 1.01 | locus YJL166W, strain qcr8, stronger effect = lower value 1.03 | locus YJL168C, strain set2, stronger effect = lower value 1.01 | locus YJL187C, strain SWE1 (second series), stronger effect = lower value 1.05 | locus YJR043C, strain POL32, stronger effect = lower value 0.976 | locus YJR066W, strain TOR1, stronger effect = lower value 0.959 | locus YJR075W, strain HOC1, stronger effect = lower value 1.01 | locus YKL009W, strain mrt4, stronger effect = lower value 0.984 | locus YKL068W, stronger effect = lower value 1 | locus YKL085W, strain MDH1 (second series), stronger effect = lower value 0.978 | locus YKL085W, strain MDH1, stronger effect = lower value 0.978 | locus YKL160W, strain elf1, stronger effect = lower value 1 | locus YKL190W, strain CNB1, stronger effect = lower value 1 | locus YKR001C, strain vps1, stronger effect = lower value 1.03 | locus YKR026C, strain gcn3, stronger effect = lower value 1.03 | locus YKR091W, strain srl3, stronger effect = lower value 1.01 | locus YLL001W, strain dnm1, stronger effect = lower value 0.991 | locus YLL026W, stronger effect = lower value 1.02 | locus YLL041C, strain sdh2, stronger effect = lower value 1.02 | locus YLR027C, strain aat2, stronger effect = lower value 1.02 | locus YLR039C, strain RIC1, stronger effect = lower value 1.05 | locus YLR058C, strain SHM2, stronger effect = lower value 1.03 | locus YLR102C, strain apc9, stronger effect = lower value 1 | locus YLR113W, strain HOG1, stronger effect = lower value 1.03 | locus YLR221C, strain rsa3, stronger effect = lower value 1.04 | locus YLR258W, strain gsy2, stronger effect = lower value 1.01 | locus YLR262C, strain YPT6 (second series), stronger effect = lower value 1.03 | locus YLR268W, strain sec22, stronger effect = lower value 0.981 | locus YLR320W, strain mms22, stronger effect = lower value 1.04 | locus YLR330W, strain CHS5, stronger effect = lower value 1 | locus YLR342W, strain FKS1 (second series), stronger effect = lower value 0.993 | locus YLR342W, strain FKS1, stronger effect = lower value 1.03 | locus YLR357W, strain rsc2, stronger effect = lower value 1.04 | locus YLR370C, strain arc18, stronger effect = lower value 1.02 | locus YLR371W, strain rom2, stronger effect = lower value 1.02 | locus YLR384C, strain iki3, stronger effect = lower value 1.02 | locus YLR418C, strain cdc73, stronger effect = lower value 1.08 | locus YML016C, strain PPZ1, stronger effect = lower value 1.01 | locus YML032C, strain rad52, stronger effect = lower value 1.02 | locus YML120C, strain ndi1, stronger effect = lower value 1.01 | locus YML124C, strain tub3, stronger effect = lower value 1.01 | locus YMR058W, strain fet3, stronger effect = lower value 1.04 | locus YMR078C, strain ctf18, stronger effect = lower value 1.02 | locus YMR125W, strain sto1, stronger effect = lower value 1.05 | locus YMR129W, stronger effect = lower value 1.01 | locus YMR205C, strain PFK2, stronger effect = lower value 1.04 | locus YMR223W, strain ubp8, stronger effect = lower value 1.01 | locus YMR231W, strain pep5, stronger effect = lower value 1.02 | locus YMR263W, strain SAP30, stronger effect = lower value 1.02 | locus YMR307W, strain GAS1, stronger effect = lower value 1.03 | locus YNL067W, strain RPL9B, stronger effect = lower value 1.04 | locus YNL071W, strain lat1, stronger effect = lower value 1.02 | locus YNL183C, strain NPR1, stronger effect = lower value 0.969 | locus YNL209W, strain ssb2, stronger effect = lower value 1.02 | locus YNL233W, strain BNI4, stronger effect = lower value 1.07 | locus YNL248C, strain rpa49, stronger effect = lower value 1.03 | locus YNL250W, strain rad50, stronger effect = lower value 1.04 | locus YNL271C, strain bni1, stronger effect = lower value 1.01 | locus YNL298W, strain CLA4, stronger effect = lower value 1.01 | locus YNL307C, strain MCK1, stronger effect = lower value 1.02 | locus YNL322C, strain KRE1 (second series), stronger effect = lower value 1.02 | locus YNR049C, strain mso1, stronger effect = lower value 1.06 | locus YNR052C, strain pop2, stronger effect = lower value 1.03 | locus YOL012C, strain htz1 1.1 | locus YOL147C, strain pex11, stronger effect = lower value 1.02 | locus YOR001W, strain rrp6, stronger effect = lower value 1.03 | locus YOR061W, strain CKA2, stronger effect = lower value 0.999 | locus YOR069W, strain VPS5, stronger effect = lower value 1 | locus YOR070C, strain gyp1, stronger effect = lower value 1.02 | locus YOR080W, strain dia2, stronger effect = lower value 1.05 | locus YOR083W, strain WHI5, stronger effect = lower value 1 | locus YOR106W, strain vam3, stronger effect = lower value 1 | locus YOR136W, strain idh2, stronger effect = lower value 1.02 | locus YOR144C, strain elg1, stronger effect = lower value 1 | locus YOR184W, strain ser1, stronger effect = lower value 0.981 | locus YOR231W, strain MKK1, stronger effect = lower value 1.02 | locus YOR265W, strain rbl2, stronger effect = lower value 1.03 | locus YOR270C, strain vph1, stronger effect = lower value 1.07 | locus YOR290C, strain snf2, stronger effect = lower value 1.01 | locus YOR316C, strain cot1, stronger effect = lower value 1.02 | locus YPL051W, strain arl3, stronger effect = lower value 1 | locus YPL078C, strain atp4, stronger effect = lower value 1.01 | locus YPL106C, strain sse1, stronger effect = lower value 1.04 | locus YPL240C, strain hsp82, stronger effect = lower value 1.02 | locus YPL256C, strain CLN2, stronger effect = lower value 1.03 | locus YPR119W, strain clb2, stronger effect = lower value 1 | locus YPR141C, strain kar3, stronger effect = lower value 0.987 | locus YPR163C, strain tif3, stronger effect = lower value 1.02 | locus YPR167C, strain met16, stronger effect = lower value 1.01 | strain wtn01, stronger effect = lower value 1
